Results as given in PubChem BioAssay (NCATS).
Records with an inconclusive call do not appear. Where a call stands in place of a potency, no number is given. Values without a mark were called inactive. Active and inactive are the calls of the source. The call rests on the fitted dose curve; in most records, active means well fitted inhibition curve with a large enough effect; inconclusive means small, poorly fitted or top-dose-only effect; inactive means no such curve, though single readings can be large or run the other way.

Tests used:
[1] = system: Zika virus NS2B-NS3 protease (unlinked complex); assay: Primary screen GU Rhodamine qHTS for Zika virus inhibitors: Unlinked NS2B-NS3 protease assay (AID 1347159); further: nearly all actives have a fitted effect of over 60% in size
In short: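 Buffer 10 mM Tris-HCl pH 8.0, 0.01% Tween 20. Unlinked protease 25 nM; compound preincubation 15 min, RT, protected from light. Substrate Rhod110, 1.5 microM; ~15% conversion in 15 min.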

[2] = system: Zika virus NS2B-NS3 protease (linked construct); assay: Primary screen NINDS Rhodamine qHTS for Zika virus inhibitors (AID 1347160); further: nearly all actives have a fitted effect of over 55% in size
In short: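 Aprotinin served as in-plate control. Conditions: 25 nM linked NS2B-NS3, pH 8.0 Tris buffer, titrated compounds, 15 min preincubation and 15 min reaction with 1.5 microM Rhod110 substrate at room temperature.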
Potency means the concentration at half of the fitted maximal effect.

Compound | Potency [1] | Potency [2] | activity change, negative = inhibition [1]
CNc1nc(Cc2ccccc2)nc2c1CCNC[C@@H]2C | inactive | inactive | 
CCCC/C=C\CCCCCc1cc(=O)c2ccccc2n1C | inactive | inactive | 
CC(=O)O[C@@]1(C)[C@@H]2CC(=C(C)C)C(=O)C[C@@]2(C)CC[C@H]1OC(=O)C1(C)OC1C (some centres undefined) | inactive | inactive | 
CC1CCC23COC(=O)C2=CC(O)CC3C1(C)CCc1ccoc1 (centres undefined) | inactive | inactive | 
CCc1nn(CCO)c(CC)c1Oc1cc(C#N)cc(C#N)c1 | inactive | inactive | 
CCC(=O)N1CCc2cc(OC)c(O)cc2C1 | inactive | inactive | 
COc1cc(O)cc2c1C(=O)OC(C)CCCCCCC2 (centres undefined) | 20 µM (active) | 14.1 µM (active) | 
N#Cc1ccc(C2CCCc3cncn32)cc1 (centres undefined) | inactive | inactive | 
CC[C@@H](C)[C@H](N)C(=O)N1Cc2ccccc2C1 | inactive | inactive | 
C=C[C@H]1[C@H](O[C@@H]2O[C@H](CO)[C@@H](O)[C@H](OC(=O)/C=C/c3ccc(O)c(OC)c3)[C@H]2O)OC=C2C(=O)OCC[C@]21O | inactive | inactive | 
C/C=C(/C)C(=O)O[C@H]1C[C@]2(C)O[C@@H]2[C@@H](OC(C)=O)[C@@]2(C)CC[C@@](O)(C(C)C)[C@H]12 | inactive | inactive | 
N[C@@H](CCNCc1ccc(Cl)cc1)C(=O)N1CCCCC1 | inactive | inactive | 
Cc1ncc(Cl)cc1NCc1ccc(C(=O)NC(CC2CCCC2)C(=O)NC2CC2)s1 (centres undefined) | inactive | inactive | 
COC(=O)C1=CO[C@@H](O[C@@H]2O[C@H](CO)[C@@H](O)[C@H](O)[C@H]2O)[C@@H]2[C@@H](C)[C@@H](OC(=O)/C=C/c3ccccc3)[C@@H](O)[C@H]12 | inactive | inactive | 
CCCO[C@@H]1O[C@H](CO)[C@@H](O)[C@H](O)[C@H]1O[C@@H]1OC[C@@H](O)[C@H](O)[C@H]1O | inactive | inactive | 
COc1ccc(C(=O)NCc2cc(C(C)C)no2)cc1OC1CCN(C)CC1 | inactive | inactive | 

Compound | Potency [1] | Potency [2] | activity change, negative = inhibition [1]
Fc1ccc(-c2c3cccc(C(F)(F)F)c3nn2Cc2ccc(F)cc2Cl)cc1 | inactive | inactive | 
CC(=O)c1ccc(O[C@@H]2O[C@H](CO[C@@H]3OC[C@@H](O)[C@H](O)[C@H]3O)[C@@H](O)[C@H](O)[C@H]2O)cc1 | inactive | inactive | 
C[C@@H]1O[C@@H](OC2C(CO)OC(OCC3OC(OC(=O)[C@]45CCC(C)(C)CC4C4=CCC6[C@@]7(C)CC[C@@H](O)[C@](C)(C(=O)O)C7CC[C@@]6(C)[C@]4(C)CC5)C(O)C(O)C3O)C(O)C2O)[C@H](O)[C@H](O)[C@H]1O (some centres undefined) | inactive | inactive | 
CCCNCCOc1ccc(NC(=O)c2c[nH]c3c2C(=O)CCC3)cc1F | inactive | inactive | 
O=C(O)c1ccnc2cc(-c3nc4ccccc4n3CCN3CCCCC3)sc12 | inactive | inactive | 
COC(=O)[C@H](Cc1ccc([N+](=O)[O-])cc1)NC(=O)c1cccc2ccccc12 | inactive | inactive | 
C/C=C/C(=O)OC1/C=C/C(O)C(OC(C)=O)CCC(=O)OC1C (centres undefined) | inactive | inactive | 
CC1(C)CC[C@]2(C(=O)O[C@@H]3O[C@H](CO)[C@@H](O)[C@H](O)[C@H]3O)CC[C@]3(C)C(=CCC4[C@@]5(C)C[C@H](O)[C@H](O[C@@H]6O[C@H](C(=O)O)[C@@H](O)[C@H](O)[C@H]6O)[C@@](C)(CO)C5CC[C@]43C)C2C1 (some centres undefined) |  | inactive | 21.5% [at 19.1 µM]
CC(=O)OC1(C)CC(O)C2(O)C=COC(OC3OC(CO)C(O)C(O)C3O)C12 (centres undefined) | inactive | inactive | 
C=C1CCC2C(C)(C(=O)O)CCCC2(C)C1CC/C(C)=C\CO (centres undefined) | inactive | inactive | 
COC(=O)C1=CO[C@@H](O[C@@H]2O[C@H](CO)[C@@H](O)[C@H](O)[C@H]2O)[C@@H]2[C@@H](C(=O)O)CC[C@H]12 | inactive | inactive | 
COc1cn(-c2ccc(-n3cccn3)cc2F)nc(-c2ccnn2-c2ccccc2)c1=O | inactive | inactive | 
CN(C)c1ccc(C2O[C@@H](c3ccccc3)C[C@H](c3ccccc3)O2)cc1 (some centres undefined) | inactive | inactive | 
COc1cc(OC)cc(-c2ccc3c(-c4ccc(F)cc4)[nH]nc3n2)c1 | inactive | inactive | 
COc1cc(C(CO)CO[C@@H]2O[C@H](CO)[C@@H](O)[C@H](O)[C@H]2O)ccc1O (some centres undefined) | inactive | inactive | 
CC1(C)C(=O)CCC2(C)C1C(O)C=C1COC(=O)C12O (centres undefined) | inactive | inactive | 
